Laboratory results: PubChem BioAssay (NCI)
The panel holds about 83,000 compounds, 20% with a hit somewhere; the sample as a whole holds those more often.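 Treatment: one concentration, 48 hours, 96-well format. Scoring: percent growth, with anything below 10 considered active.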 Unmarked numbers belong to inactive results. Active and inactive are the calls of the source.

Key:
Test in all cases: NCI-60 one-dose screen, 48 h (100 = growth as untreated, 0 = no growth, -100 = all killed)
Conditions in all cases: 10 µM
K-562 leukemia = test system: K-562 leukemia
MALME-3M melanoma = test system: MALME-3M melanoma
MDA-MB-231 breast = test system: MDA-MB-231 breast
RXF 393 renal = test system: RXF 393 renal
SF-268 CNS = test system: SF-268 CNS
SF-295 CNS = test system: SF-295 CNS
SF-539 CNS = test system: SF-539 CNS
UACC-257 melanoma = test system: UACC-257 melanoma
M14 melanoma = test system: M14 melanoma
HCT-15 colon = test system: HCT-15 colon
HT29 colon = test system: HT29 colon
SNB-75 CNS = test system: SNB-75 CNS
SNB-19 CNS = test system: SNB-19 CNS
U251 CNS = test system: U251 CNS
PC-3 prostate = test system: PC-3 prostate
SK-MEL-5 melanoma = test system: SK-MEL-5 melanoma
UACC-62 melanoma = test system: UACC-62 melanoma
LOX IMVI melanoma = test system: LOX IMVI melanoma
SK-MEL-28 melanoma = test system: SK-MEL-28 melanoma
SK-MEL-2 melanoma = test system: SK-MEL-2 melanoma

Row | SMILES | growth (K-562 leukemia) | growth (MALME-3M melanoma) | growth (MDA-MB-231 breast) | growth (RXF 393 renal) | growth (SF-268 CNS) | growth (SF-295 CNS) | growth (SF-539 CNS) | growth (UACC-257 melanoma) | growth (M14 melanoma) | growth (HCT-15 colon) | growth (HT29 colon) | growth (SNB-75 CNS) | growth (SNB-19 CNS) | growth (U251 CNS) | growth (PC-3 prostate) | growth (SK-MEL-5 melanoma) | growth (UACC-62 melanoma) | growth (LOX IMVI melanoma) | growth (SK-MEL-28 melanoma) | growth (SK-MEL-2 melanoma)
1 | Cc1ccc(C(=O)N2C/C(=C/c3ccc(F)cc3)C(=O)/C(=C/c3ccc(F)cc3)C2)cc1 | 44.2% | 98.5% | 83.4% | 90.4% | 85.2% | 92.5% | 93.2% | 94.4% | 84.8% | 95.1% | 74.1% | 59.7% | 97.8% | 88.9% | 85.2% | 94.6% | 86.3% | 54.5% | 105% | 84%
2 | COc1ccc(OC)c2c1C(=O)CC2C (stereo not given) | 116% | 87% | 100% | 98.3% | 94.2% | 98% | 101% | 107% | 112% | 110% | 108% | 93% | 99.6% | 100% | 97.5% | 94.4% | 96.4% | 100% | 101% | 121%
3 | CCC(=O)N1C/C(=C/c2ccc(Br)cc2)C(=O)/C(=C/c2ccc(Br)cc2)C1 | 0.563% (active) | -67.9% (active) | -46.7% (active) | -92.7% (active) | -38.5% (active) | -34.7% (active) | -81.2% (active) | -46.1% (active) | -76.6% (active) | -32.3% (active) | -58.9% (active) | 1.74% (active) | -32.7% (active) | -81.4% (active) | -42.8% (active) | -53.8% (active) | -80.3% (active) | -87.7% (active) | -72.4% (active) | -33.8% (active)
4 | NC(=S)N=Nc1c(O)c2ccccc2c2ccccc12 | 42.2% | 60.5% | 76.7% | 99.4% | 56.7% | 82.7% | 16.1% | -61.3% (active) | -68.6% (active) | 23.3% | 98.4% | 75.9% | 38.7% | 26.1% | 47.2% | -99% (active) | -85.1% (active) | 1.8% (active) | 35% | 89%
5 | COc1ccc(/C=C2/CN(C(=O)c3ccc(C)cc3)C/C(=C\c3ccc(OC)cc3)C2=O)cc1 | 23.7% | 91.4% | 87.1% | 92.3% | 87.4% | 85.2% | 102% | 98.1% | 69.4% | 91.3% | 32.9% | 82.7% | 98.5% | 89.4% | 68.6% | 89.1% | 86.4% | 42.1% | 116% | 95.1%
6 | CC(=O)N1N=C(c2ccc(Cl)cc2)CC1c1sc(Cl)nc1Cl (stereo not given) | 66.1% | 94.8% | 82.1% | 80.5% | 80.1% | 80.3% | 104% | 91.9% | 94.6% | 96.3% | 64.2% | 84.3% | 66.9% | 71.2% | 72.8% | 89.5% | 83.3% | 88.4% | 94.7% | 84.9%
7 | Nc1c(C(=O)Nc2cccc(Br)c2)sc2nc3c(cc12)C(O)CCC3 (stereo not given) | 7.52% (active) | 64.3% | 44.2% | -22% (active) | 46.2% | 33.9% | -21.2% (active) | 64.7% | 12.8% | 23.5% | 5.13% (active) | 31.2% | 62.2% | 19.3% | 23% | 31.6% | 48.9% | 46.2% | 63.2% | 58.7%
8 | C#Cc1ccc(-n2c(/C=C/c3ccc(O)cc3)nc3ncccc3c2=O)cc1 | 25% | 39.1% | 85.2% | -7.96% (active) | 53.8% | 31.8% | 31.7% | 36.5% | 43.1% | 53.6% | 109% | -1.11% (active) | 82% | 62.5% | 65.3% | 22.3% | 29.1% | 55.5% | 51.7% | 19.9%
9 | Cc1ccc(-c2n[nH]c(=O)c3noc(-c4ccc(C)cc4)c23)cc1 | 13.2% | 26.4% | 58.1% | 38% | 53.5% | 49.3% | 3% (active) | 55.9% | 28.8% | 33.1% | 6.9% (active) | -15% (active) | 56% | 27.7% | 28% | 15.9% | 28.6% | 44% | 52% | 9.04% (active)
10 | N=C(N)c1ccc(-c2ccc(-c3cccs3)o2)cc1 | -13.1% (active) | -72.4% (active) | 0.444% (active) | 39% | 61.6% | -52.3% (active) | 77.9% | -47.3% (active) | -27.4% (active) | -10.2% (active) | -26.5% (active) | 40.6% | 73.7% | 12.4% | 50.5% | 44.6% | 67.7% | 12.2% | 47.6% | -7.14% (active)
11 | COc1cc(-c2cc(/C=C3\C(=O)Nc4ccccc43)[nH]n2)cc(OC)c1OC | 31.7% | 1.21% (active) | 49.9% | 79.3% | 74.8% | 70.6% | 67.8% | 23% | 32.8% | 36.9% | 55.7% | 44.5% | 65.8% | 56.1% | 19% | -57% (active) | -11.1% (active) | 38.6% | 59.8% | 27.5%
12 | O=C(Nc1cccc(-n2cc(-c3ccncc3)c(-c3cc(O)cc(Cl)c3)n2)c1)Nc1ccc(Cl)c(C(F)(F)F)c1 | 5.24% (active) | -24.9% (active) | -47.3% (active) | -49.5% (active) | 42.1% | 14.3% | 32.6% | -40% (active) | -16.8% (active) | 5.79% (active) | 35.3% | 24.1% | 44.5% | -26.5% (active) | 5.34% (active) | 23.8% | -1.44% (active) | 2.08% (active) | -13.5% (active) | -37.9% (active)
13 | O=C(Nc1ccc(CO)cc1)c1ccccc1Nc1ccnc(C(F)(F)F)c1 | 93.7% | 92.5% | 96.9% | 120% | 99.3% | 111% | 101% | 102% | 99.8% | 103% | 109% | 87.8% | 106% | 95.4% | 99.5% | 107% | 95.4% | 92.2% | 101% | 123%
14 | O=C(Nc1nc(-c2ccccc2Cl)cs1)c1cc(-c2ccc(Cl)cc2)nc2ccc(Cl)cc12 | 14.8% | 41.5% | 22% | 88.8% | 28.3% | 89.4% | -5.27% (active) | 66.8% | -2.68% (active) | 8.89% (active) | 6.1% (active) | 20.6% | 39% | 12.5% | 20.8% | -25.4% (active) | 37.5% | 15% | 53.5% | 10.7%
15 | CCCCC(CCCCCC(CCCC)NCc1ccc2c(c1)OCO2)NCc1ccc2c(c1)OCO2 (stereo not given) | -72.3% (active) | -69.3% (active) | -86% (active) | -93.3% (active) | -96.8% (active) | -79.7% (active) | -100% (active) | -86.9% (active) | -100% (active) | -88% (active) | -100% (active) | -100% (active) | -100% (active) | -95.3% (active) | -100% (active) | -100% (active) | -95.4% (active) | -96.8% (active) | -100% (active) | -87.2% (active)
16 | CCCCCCCC(C)NCCO (stereo not given) | 103% | 107% | 123% | 105% | 106% | 90% | 105% | 90.8% | 105% | 116% | 103% | 99.4% | 109% | 108% | 105% | 101% | 113% | 92.8% | 112% | 106%
